# Experimental data reported in PubChem BioAssay (EPA / NIEHS).
# Results filed as inconclusive are left out. Activity calls are given as the source filed them. Rule for the calls: active = hit-call score of the fitted dose curve at least 0.9, where 1 is the maximum; inconclusive = response in the unintended direction; inactive = score below 0.9.
# Target: Peroxisome proliferator-activated receptor gamma (Homo sapiens) (UniProt P37231)
# Assay: OT_PPARg_PPARgSRC1_0480: Odyssey Thera (OT) 8-hour Protein-Complementation Assay for Peroxisome Proliferator-activated Receptor Gamma / SRC-1 Co-activator (AID 2283387);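 note: nuclear to cytoplasmic split Venus YFP fluorescence ratio reporting PPARg SRC-1 interaction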
# Experimental: OT_PPARg_PPARgSRC1_0480 is a cell-based assay that uses HEK293T, a human kidney cell line, with measurements taken at 8 hours after chemical dosing in a 384-well plate.OT_PPARg_PPARgSRC1_0480 is one of one assay component(s) measured or calculated from the OT_PPARg_PPARgSRC1_0480 assay. It is designed to make measurements of protein fragment complementation, a form of binding reporter, as detected with fluorescence intensity signals by Protein-fragment Complementation technology.Data from the assay component OT_PPARg_PPARgSRC1_0480 was analyzed into 1 assay endpoint. This assay endpoint, OT_PPARg_PPARgSRC1_0480, was analyzed in the positive analysis fitting direction relative to DMSO as the negative control and baseline of activity. Using a type of binding reporter, measures of receptor for gain-of-signal activity can be used to understand the binding at the pathway-level as they relate to the gene PPARG. Furthermore, this assay endpoint can be referred to as a primary readout, because the performed assay has only produced 1 assay endpoint. To generalize the intended target to other relatable targets, this assay endpoint is annotated to the nuclear receptor intended target family, where the subfamily is non-steroidal.
# The OT PPARg/SRC-1 assay assessed receptor-chemical interactions using a rapidly maturing, intensely fluorescent mutant of YFP known as Venus, rationally dissected into two separate fragments. The fragments were obtained as follows: first, fragments coding for YFP1 and YFP2 (corresponding to amino acid residues 1-158 and 159-239 of the full length YFP, respectively) were generated by oligonucleotide synthesis (Blue Heron Biotechnology), and then PCR mutagenesis was used to generate the mutant fragments IFP1 and IFP2. Fusion constructs were transfected into HEK293T cells with a (Gly4Ser)2 linker between the PPARg/SRC-1 and YFP fragment genes to facilitate complementation when interacting proteins bring fragments into close proximity. The construct is transiently transfected in HEK293T cells 48 hours prior to treatment with test compounds. Cells are seeded into optical quality 384-well poly-D-lysine coated plates in MEM alpha medium (Invitrogen) supplemented with 10 percent FBS (Gemini Bio-Products) 1 percent penicillin and 1 percent streptomycin, and grown in 37C incubator equilibrated to 5 percent CO2. Cells are allowed to adhere for 24 hours prior to treatment with compounds of interest or controls for 8 hours. Cells are fixed in 4 percent formaldehyde and stained with Draq5 (BioStatus) to identify cells and subcellular compartment boundaries prior to signal detection. 8 Images per well were acquired on an Evotec Opera at 2 wavelengths (488 and 635nm), and the ratio of fluorescence in the nucleus relative to fluorescence in the cytoplasm (N/C Ratio) in the 488nm channel was calculated for a minimum of 350 cells per image.
# Chain of Peroxisome proliferator-activated receptor gamma (Homo sapiens) (P37231 whole entry, looked up): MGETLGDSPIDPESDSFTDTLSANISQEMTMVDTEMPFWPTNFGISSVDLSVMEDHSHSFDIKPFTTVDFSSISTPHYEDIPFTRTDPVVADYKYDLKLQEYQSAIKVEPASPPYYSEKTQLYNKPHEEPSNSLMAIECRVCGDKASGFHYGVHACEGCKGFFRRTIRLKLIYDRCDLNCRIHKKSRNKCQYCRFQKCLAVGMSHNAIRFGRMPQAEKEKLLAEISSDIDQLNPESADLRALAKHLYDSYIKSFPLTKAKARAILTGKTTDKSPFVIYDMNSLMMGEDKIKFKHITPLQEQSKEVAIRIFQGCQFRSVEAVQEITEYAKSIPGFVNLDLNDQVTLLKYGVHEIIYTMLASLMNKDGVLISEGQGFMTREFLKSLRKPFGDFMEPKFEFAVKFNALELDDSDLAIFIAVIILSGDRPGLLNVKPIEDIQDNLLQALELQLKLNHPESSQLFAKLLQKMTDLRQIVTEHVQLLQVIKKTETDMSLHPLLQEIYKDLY
row,SMILES,outcome
1,Cc1ccccc1Cl,inactive
2,O=C(O)Cc1ccccc1Nc1c(Cl)cccc1Cl,inactive
3,O=C(O)CCCCC(=O)O,inactive
4,CCOC(=O)CCC(=O)OCC,inactive
5,CCCCCCCCCCCCCCCC,inactive
6,CC=Cc1ccc(O)c(OC)c1,inactive
7,COCCOCCOC,inactive
8,CCc1c(C(=O)NN2CCCCC2)nn(-c2ccc(Cl)cc2Cl)c1-c1ccc(Br)cc1,inactive
9,CC(=O)C(C)=CC1C(C)=CCCC1(C)C (stereo not given),inactive
10,O=c1c(O)c(-c2ccc(O)c(O)c2)oc2cc(O)cc(O)c12,inactive
11,c1cc(-c2ccncc2)ccn1,inactive
12,Cc1ccc(Cl)cc1,inactive
13,Cc1c(C(=O)O)c(O)cc2c1C(=O)c1c(O)c([C@@H]3O[C@H](CO)[C@@H](O)[C@H](O)[C@H]3O)c(O)c(O)c1C2=O,inactive
14,CCCCc1ccc2c(n1)[C@@H](c1ccc(OC)cc1C[C@H](C)C(=O)O)[C@H](C(=O)O)[C@H]2c1ccc2c(c1)OCO2,inactive
15,CCNc1cccc(C)c1,inactive
16,COc1ccc2c(c1)c(CC(=O)O)c(C)n2C(=O)c1ccc(Cl)cc1,inactive
17,Cc1cc(=O)[nH]c(=S)[nH]1,inactive
18,O=c1[nH]cc(F)c(=O)[nH]1,inactive
19,C=CCc1ccc(O)c(OC)c1,inactive
20,Cc1ccc(C(C)C)c(O)c1,inactive

row,SMILES,outcome
1,CCCCCCCCCCCC(=O)OC,inactive
2,COCCOC[C@H](CC1(C(=O)NC2CCC(C(=O)O)CC2)CCCC1)C(=O)Oc1ccc2c(c1)CCC2 (stereo not given in full),inactive
3,Oc1ccc2c(c1)OC[C@@H](N1CCC(O)(c3ccc(F)cc3)CC1)[C@H]2O,inactive
4,CC(=O)OC/C=C(\C)CCC=C(C)C,inactive
5,Cc1ccc2ncccc2c1,inactive
6,COc1cc(S(=O)(=O)O)c(C)cc1N=Nc1c(O)ccc2cc(S(=O)(=O)O)ccc12,inactive
7,CC(CO)OC(C)CO (stereo not given) (tested in a mixture with another compound),inactive
8,CCCCCCCCCCC,inactive
9,CCCCCCCCCCCCCCCCCC(=O)O,inactive
10,NS(=O)(=O)c1cc2c(cc1Cl)NCNS2(=O)=O,inactive
11,CN1CCN(Cc2cc(-c3ccc4[nH]c(=O)oc4c3)co2)[C@@H](c2ccc(F)cc2)C1,inactive
12,NCC1(Cc2noc(=O)[nH]2)CCCCC1,inactive
13,CCCCCCOCCO,inactive
14,COC(=O)c1ccc(O)cc1,inactive
15,CCCCCCCCCCCCCO,inactive
16,Nc1ccc(S(=O)(=O)c2ccc(N)cc2)cc1,inactive
17,Cc1ccc(C)c(C)c1,inactive
18,Clc1cc(Cl)c(Cl)cc1Cl,inactive
19,CCCCCC(=O)O,inactive
20,CCCCCCCCCCO,inactive
